The record followed here is PubChem BioAssay AID1745850 (National Center for Advancing Translational Sciences (NCATS), 2022).

Structures are written as SMILES. Hit rate of the full screen: of about 2,100 compounds, about 260 (12%) were called active. Inconclusive results (about 58%) are left out. Some of the results follow. A number with no mark means an inactive call. Calls come from the whole dose curve; as a rule, active = well fitted cell-killing curve with a large enough effect; inconclusive = small, poorly fitted or top-dose-only effect, or effect the other way; inactive = flat fitted curve, though single readings scatter.
Potency is the fitted concentration of half-maximal effect.

This assay in a line: Viability Counterscreen for Confirmatory qHTS for Inhibitors of ATXN expression. Note: nearly all actives have a fitted effect of over 50% in size. The note with it: HEK-293 ATXN2-luc cells viability, CellTiter-Fluor, 24 h; activity change, negative = cytotoxicity: at the top concentration. In outline:
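Cells with an ATXN2-luciferase reporter were dosed in a dilution series for 24 h at 37 degrees C. Viability was read first with Gly-Phe-AFC at 25 uM final (fluorescence, ex 405/em 540), then SteadyGlo luminescence. Medium-only wells defined 100% inhibition.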
(In general: The purpose of a counterscreen is to sort out artefacts and off-target activity.)
As to `CO[C@@]12[C@@H]3N[C@@H]3CN1C1=C(C(=O)C(N)=C(C)C1=O)[C@@H]2COC(N)=O`, the “activity change, negative = cytotoxicity” value was 9.55%.
As to `CN(C)c1ccc(C(=O)N/N=C/c2cc(Br)cc(Br)c2O)cc1`, the “activity change, negative = cytotoxicity” value was -0.744%.
On to `CSc1sc(-c2nnc(SCC(=O)Nc3ccc(Cl)cc3)n2C)c2c1C=CCC2`, for which the “activity change, negative = cytotoxicity” value was -6.66%.
Still for that read-out and setting: then `Cn1c(=O)c2c(nc(SCCN3CCOCC3)n2Cc2cccc3ccccc23)n(C)c1=O`, with -9.68%; and `Nc1c(C(=O)NCc2ccc3c(c2)OCO3)c2nc3ccccc3nc2n1CCCN1CCOCC1`, with -24.5% [at 57.5 µM].
As to `O=C(N/N=C/c1ccccc1O)/C(=C/c1ccccc1)CCO`, the “activity change, negative = cytotoxicity” value is -4.41%.
On to `CNc1nc2c(N)ncnc2n1[C@H]1O[C@@H](CO)[C@H](O)[C@@H]1O`, for which the “activity change, negative = cytotoxicity” value was -9.92%.
As for `Cc1ccc2nc(-c3ccccn3)c(NC3CCCC3)n2c1`, the “activity change, negative = cytotoxicity” value was -22.4%.
Take `Nc1ccc2c(c1)OC1(CCCC1)O2`: the “activity change, negative = cytotoxicity” value is -8.89%.
The same measure, in the same setting: with `Cn1nc(C(=O)N2CCN(c3ccc(Cl)cc3)CC2)c2c1-c1ccccc1S(=O)(=O)C2` the figure was -12.1%; with `CCn1c(COc2ccccc2C)nnc1SCC(=O)N1CCN(c2ccccc2)CC1`, -30% [at 57.5 µM].
`O=[N+]([O-])c1ccc(NC(c2ccccc2)c2ccc3cccnc3c2O)cc1` (stereo not given): the Potency was 7.94 µM (active).
Consider `NS(=O)(=O)c1ccc(N2N=C(c3ccccc3)CC2c2ccc(F)cc2)cc1` (stereo not given), for which the “activity change, negative = cytotoxicity” value was -3.59%.
With `Cc1cccc(NC(=O)CCC(=O)N/N=C/c2ccc(O)cc2O)c1`, the “activity change, negative = cytotoxicity” value was -20.9%.
Turning to `COc1ccc(C(=O)Nn2c(SCC(=O)c3ccccc3)nc3ccccc3c2=O)cc1`, the “activity change, negative = cytotoxicity” value was -26% [at 57.5 µM].
With `Cc1onc(-c2ccccc2)c1C(=O)N/N=C/c1c[nH]c2ccccc12`, the “activity change, negative = cytotoxicity” value is -15.8% [at 57.5 µM].
Same read-out and setting: with `COc1cc(NC(=O)c2cc(-c3ccccc3)nc3c2cnn3C(C)C)cc(OC)c1OC` the figure was -29.6%; with `Oc1ccc(C2CNCc3sccc32)cc1O` (stereo not given), -19.8% [at 57.5 µM]; with `Cc1nnc(SC(C)C(=O)Nc2ccc(Cl)cn2)n1Cc1ccccc1` (stereo not given), -12.7% [at 57.5 µM].
Turning to `CCOC(=O)c1c(NC(=O)COC(=O)c2ccccc2NC)sc(C(=O)N(C)C)c1C`, the “activity change, negative = cytotoxicity” value is -22.4%.
Same read-out and setting: with `Cc1c(C(=O)NCc2ccc(C(F)(F)F)cc2)sc(=O)n1Cc1cccc(F)c1` the figure was -16.1% [at 57.5 µM]; with `Cc1ccc(-c2nnc(N3CCC(C)CC3)c3ccccc23)cc1C`, -27.5%.
For the compound `Cc1nc(SCc2ccc(C(=O)O)cc2)nc2c1CCCC2`, the “activity change, negative = cytotoxicity” value was -2.72%.
`Cc1nc2ccc(NC(=O)c3cccc(S(=O)(=O)N(C)c4ccccc4)c3)cc2s1`: the Potency is 3.16 µM (active).
Consider `Cc1cc(C)nc(/N=C(\N)Nc2ccc(C(C)C)cc2)n1`, for which the “activity change, negative = cytotoxicity” value is -22.8%.
As for `C=CCN(C(=O)CSc1nc2c(sc3ccccc32)c(=O)n1CCN(CC)CC)c1ccccc1`, the Potency is 25.1 µM (active).
Consider `CN(C)CCC(c1ccc(Br)cc1)c1ccccn1` (stereo not given), for which the “activity change, negative = cytotoxicity” value was -18.7% [at 57.5 µM].
As to `N=c1ccn(CC(=O)c2ccc(-c3ccccc3)cc2)cc1`, the “activity change, negative = cytotoxicity” value was -19.1%.
For `NC(=O)c1c(NC(=O)c2ccc(S(=O)(=O)N3CCOCC3)cc2)sc2c1CCCCC2`, the “activity change, negative = cytotoxicity” value was -15.9%.
Same read-out and setting: then `Cc1ccc(Cc2cnc(N3C(=N)SC(C)C3=O)s2)cc1` (stereo not given), with -8.77%.
In the case of `O=C(Nc1ccc(F)cc1)c1sccc1SCc1cccc(C(F)(F)F)c1`, the “activity change, negative = cytotoxicity” value was -26.1% [at 57.5 µM].
With `Cc1c(C(=O)N/N=C/c2c(O)ccc3ccccc23)nnn1-c1nonc1N`, the “activity change, negative = cytotoxicity” value is -20.6%.
As for `NNc1nc(N)c2c(n1)-c1ccccc1CC21CCCC1`, the “activity change, negative = cytotoxicity” value is -20.9% [at 57.5 µM].
Consider `CC(C)CC(=O)NC(=S)NNC(=O)c1ccc(NC(=O)C2CCCCC2)cc1`, for which the “activity change, negative = cytotoxicity” value was 4.48%.
In the case of `Cc1cc(C)cc(NC(=O)CCc2nc3sc4c(c3c(=O)[nH]2)CCCC4)c1`, the “activity change, negative = cytotoxicity” value was -28.2%.
For the compound `Cc1cc(OCC(=O)NC(C)c2ccccc2)ccc1[N+](=O)[O-]` (stereo not given), the “activity change, negative = cytotoxicity” value was -7.77%.
As for `COc1ccc(OC)c(NC(=O)CSc2nnnn2-c2ccc3c(c2)OCO3)c1`, the “activity change, negative = cytotoxicity” value was -28.3% [at 57.5 µM].
In the case of `Cc1nn(-c2ccccc2)c2nc(-c3cccs3)cc(C(=O)NN)c12`, the “activity change, negative = cytotoxicity” value is -21.5% [at 57.5 µM].
For the compound `O=C(N/N=C\c1cc(Cl)ccc1O)c1ccc(S(=O)(=O)N2CCCCC2)cc1`, the “activity change, negative = cytotoxicity” value is 7.63%.
On to `Cn1c(CO)cnc1S(=O)(=O)Cc1ccc([N+](=O)[O-])cc1`, for which the “activity change, negative = cytotoxicity” value was -12.7% [at 57.5 µM].
Regarding `Cc1cc(=O)[nH]c(N=N/C(=N/Nc2ccccc2C)c2ccccc2)n1`, the Potency was 12.6 µM (active).
As to `CCc1nc2ccccc2c(C(=O)OCC(=O)Nc2cccc(S(=O)(=O)NC3=NCCCCC3)c2)c1C`, the Potency is 25.1 µM (active).
As for `CCOC(=O)C(C(C)=O)c1c(Br)c(O)c(O)c2c(C(=O)c3ccc(C)cc3)coc12` (stereo not given), the Potency was 15.8 µM (active).
On to `Cc1ccc(/C=C2/SC(=S)N(CCCC(=O)Nc3ccc(O)cc3)C2=O)cc1`, for which the Potency was 28.2 µM (active).
Take `Cc1nnc(SCC(N)=O)n1CC1CCCO1` (stereo not given): the “activity change, negative = cytotoxicity” value was -18.5% [at 57.5 µM].
On to `Nc1ccn([C@@H]2O[C@H](CO)[C@@H](O)[C@@H]2O)c(=O)n1`, for which the “activity change, negative = cytotoxicity” value was -10.9%.
Consider `CCn1c2ccccc2c2cc(NC(=O)COC(=O)c3cc(S(=O)(=O)N4CCCCC4)ccc3Cl)ccc21`, for which the “activity change, negative = cytotoxicity” value was 1.01%.
Consider `O=C(NC(Nc1nc2ccc([N+](=O)[O-])cc2s1)(C(F)(F)F)C(F)(F)F)c1ccccc1`, for which the Potency was 2.24 µM (active).
In the case of `O=C(NCC1CC1)c1ccc2c(c1)S(=O)(=O)c1cc(Cl)ccc1C2=O`, the “activity change, negative = cytotoxicity” value was -16.3%.
On to `CC(C)[C@@H]1CC[C@@H](C)C[C@H]1OC(=O)C[n+]1cc(-c2ccc(Cl)cc2)n2c1CCCCC2`, for which the Potency is 22.4 µM (active).
`Cn1nnnc1Sc1ncnc2scc(-c3cccc(S(C)(=O)=O)c3)c12`: the Potency is 22.4 µM (active).
Regarding `O=C(Nc1nc(NC(=O)c2ccco2)n(-c2ccccc2)n1)c1ccccc1`, the Potency is 22.4 µM (active).
Turning to `CCOc1ccccc1NC(=O)CCCc1nc2ccccc2c(=O)[nH]1`, the “activity change, negative = cytotoxicity” value was -11%.
Regarding `O=C(NC(c1ccccc1)c1c(O)ccc2ccccc12)c1ccccc1Cl` (stereo not given), the “activity change, negative = cytotoxicity” value was -20.7%.
As to `CCN1CCS/C1=C\C=C\C1=[N+](CC)CCS1`, the Potency is 25.1 µM (active).
For the compound `Cc1cc(C)c2nc(NNC(=O)c3ccc(S(=O)(=O)N4CC(C)CC(C)C4)cc3)sc2c1` (stereo not given), the Potency was 11.2 µM (active).
Take `O=C(c1ccco1)N1CCN(c2ncnc3scc(-c4cccs4)c23)CC1`: the “activity change, negative = cytotoxicity” value was -14.1%.
Regarding `O=C1c2cccc3cc([N+](=O)[O-])cc(c23)C(=O)N1CCN1CCCC1`, the Potency is 3.16 µM (active).
For the compound `c1cc2c(cc1-c1cnc3n1CCC3)OCCO2`, the “activity change, negative = cytotoxicity” value was -28.7% [at 57.5 µM].
Take `O=C(CN1CCN(C(=O)c2ccc(-c3nc4ccccc4s3)o2)CC1)Nc1ccccc1Cl`: the Potency is 3.55 µM (active).
As to `O=C(Nc1ccc(NC(=O)c2ccc(Cl)cc2Cl)cc1)c1cccs1`, the “activity change, negative = cytotoxicity” value was -22.4% [at 57.5 µM].
Take `O=C(Nc1ccc(N2CCOCC2)c(Cl)c1)c1c(F)c(F)c(F)c(F)c1F`: the “activity change, negative = cytotoxicity” value was -11%.
In the case of `CN1C/C(=C/c2cccnc2)C(=O)/C(=C/c2cccnc2)C1`, the “activity change, negative = cytotoxicity” value is -7.06%.
Regarding `Cc1cc(NCc2ccccn2)n2nc(C)c(-c3ccc(Cl)cc3)c2n1`, the Potency is 14.1 µM (active).
On to `Cc1ccc(NC(=O)CNc2cccc(Br)c2)cc1S(=O)(=O)N1CCOCC1`, for which the “activity change, negative = cytotoxicity” value was -29.9%.
